Measured values: PubChem BioAssay AID435019 (Southern Research Specialized Biocontainment Screening …, 2010)
In all, about 2,300 compounds went through this assay and about 1,200 (52%) were called active. So high a share suggests a set chosen from earlier hits. Some of the results follow. Results with a measured potency or affinity are listed apart. A number with no mark means an inactive call. No rule for the calls is given here.

Assay: mammalian cell cytotoxicity, dose response, cytotoxicity control for M. tuberculosis inhibitor project (AID 435019);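 also: 0% = background wells and 100% = vehicle-treated cells; lower values mean fewer viable cells so more cytotoxicity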
Details: cytotoxicity counter-screen; series mostly up to 40 µM; viability: at the top concentration

Row | Compound | viability
1 | COc1ccc(C(=O)OCC(=O)c2ccc(Br)s2)c(OC)c1 | 94.2%
2 | CCOC(=O)C1CCCc2c1[nH]c1c(C(N)=O)cccc21 (configuration not stated) | 92.2%
3 | O=C(OCc1ccccc1F)c1cnc(Cl)c(Cl)c1 | 94.4%
4 | O=C(OCc1ccc([N+](=O)[O-])cc1)c1cc2ccccc2oc1=O | 103%
5 | COc1ccccc1C1=NOC(COC(=O)c2ccc([N+](=O)[O-])cc2)C1 (configuration not stated) | 97.8%
6 | CCCCS/C(N)=N/N=C/c1cc(C)ccc1O | 85.3%
7 | Nc1ccc(Oc2ccc(F)cc2)nc1 | 100%
8 | CCOC(=O)c1cc(-c2cccc([N+](=O)[O-])c2)on1 | 96.6%
9 | CNC(=S)Nc1ccc(N2CCN(c3ccc(C(F)(F)F)cn3)CC2)nc1 | 92.3%
10 | CCCCCCC#Cc1ccc2c(c1)COc1c3ccccc3nn1-2 | 83.6%
11 | O=C(NC1CCCCCC1)c1ccccc1-c1ccccc1 | 83.2%
12 | COc1cc(N)c(Cl)cc1C(=O)N[C@H]1CCN(CCCOc2ccc(F)cc2)C[C@H]1OC | 95%
13 | N#CC(C(=O)Nc1ccccc1)=C1Nc2ccccc2N1 | 80.9%
14 | Cc1ccccc1C(=O)Nc1ccccc1C(=O)NCC(C)C | 90.5%
15 | CSc1nc2nc3c(c(=O)n2[nH]1)CCCC3 | 96.8%
16 | c1ccc(CCNc2ncnc3c2cnn3-c2ccccc2)cc1 | 84.7%

Row | Compound | viability
17 | CCSc1ncc(/C=N/Nc2ccccc2)n1C | 84.5%
18 | CN1/C(=C\C(=O)C[n+]2ccc(C(=O)c3ccccc3)cc2)C(C)(C)c2ccccc21 | 96.7%
19 | CCCN(CC1CC1)C(=O)COC(=O)c1ccc2c(c1)C(=O)N(c1ccc(OCC)cc1)C2=O | 94.9%
20 | CCOC(=O)c1ccc2c(c1)C(=O)N(C1CCCCC1)C2=O | 92.8%
21 | CN(C)C=Nc1ccc2nn(-c3ccccc3)nc2c1 | 93.2%
22 | COC(=O)CSc1[nH]c2ccc(Br)cc2c1[N+](=O)[O-] | 93.3%
23 | CCOC(=O)c1csc(-c2snnc2C)n1 | 95.6%
24 | O=C(COC(=O)C1CC2CCCC(C1)C2=O)NNC(=O)c1ccccc1F (configuration not stated) | 101%
25 | Cn1nnc(NC(=S)NC(=O)c2ccc(-c3ccc(Br)cc3)o2)n1 | 92.3%
26 | NC(=S)NNc1ccc(Cl)c(Cl)c1 | 96.9%
27 | Nc1ccc(C(=O)OCCCc2nc3cc4ccccc4cc3[nH]2)cc1 | 90.5%
28 | COCCOC(=O)c1ccc(NC(=O)COc2ccc([N+](=O)[O-])cc2)cc1 | 101%
29 | CS(=O)(=O)c1ncc(Cl)c(C(=O)Nc2ccc(OC(F)F)cc2)n1 | 87.7%
30 | CC1CCN(C(=O)C2CCN(c3nnc(-n4cccc4)s3)CC2)CC1 | 86.7%
31 | COCc1nnc(NC(=O)C2CC(=O)N(c3ccc(C)c(Cl)c3)C2)s1 (configuration not stated) | 87.4%
32 | COc1ccc2c(c1)[C@@H]1[C@H](CO2)[C@H](c2ccccc2)[C@]2(C)C(=O)Nc3ccc(C)cc3C(=O)N12 | 84.9%
